Reference: PubChem BioAssay (EPA / NIEHS)
Active and inactive are the calls of the source. The calls were made as follows: active = hit-call score of the fitted dose curve at least 0.9, where 1 is the maximum; inactive = score below 0.9.

The compounds below were run against Signal transducer and activator of transcription 3 (Homo sapiens) (UniProt P40763) (assay: ATG_STAT3_CIS: Attagene CIS-FACTORIAL HepG2 Assay for human Signal Transducer and Activator of Transcription 3 (STAT3) (AID 2282963)). Conditions: HepG2, Attagene cis-factorial STAT3 reporter transcription; actives raise or lower the signal.
Chain of Signal transducer and activator of transcription 3 (Homo sapiens) (P40763 whole entry, looked up): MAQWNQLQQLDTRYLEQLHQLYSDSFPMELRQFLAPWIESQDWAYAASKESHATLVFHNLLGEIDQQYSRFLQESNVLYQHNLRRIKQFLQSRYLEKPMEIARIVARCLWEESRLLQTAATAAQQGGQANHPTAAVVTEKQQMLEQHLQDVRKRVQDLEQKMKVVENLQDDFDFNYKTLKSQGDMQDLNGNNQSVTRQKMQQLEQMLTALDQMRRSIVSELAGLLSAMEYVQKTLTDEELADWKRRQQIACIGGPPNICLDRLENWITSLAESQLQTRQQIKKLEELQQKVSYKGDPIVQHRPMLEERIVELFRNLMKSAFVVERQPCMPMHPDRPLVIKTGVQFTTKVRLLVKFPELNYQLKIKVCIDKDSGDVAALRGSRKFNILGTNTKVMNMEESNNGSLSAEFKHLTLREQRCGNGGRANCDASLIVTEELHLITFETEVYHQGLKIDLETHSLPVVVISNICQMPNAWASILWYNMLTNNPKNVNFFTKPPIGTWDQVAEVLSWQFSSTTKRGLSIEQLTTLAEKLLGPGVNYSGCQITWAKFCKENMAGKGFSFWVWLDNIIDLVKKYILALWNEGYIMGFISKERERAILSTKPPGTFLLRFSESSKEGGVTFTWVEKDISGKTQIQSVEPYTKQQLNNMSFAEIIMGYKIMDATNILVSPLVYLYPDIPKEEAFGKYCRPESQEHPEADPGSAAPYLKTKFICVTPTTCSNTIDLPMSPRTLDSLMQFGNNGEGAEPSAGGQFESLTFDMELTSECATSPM
Procedure, shortened: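 Values derive from bidirectional fits relative to DMSO of reporter mRNA levels, measured by RT-PCR with capillary electrophoresis, in HepG2 cells carrying transiently transfected cis-regulated reporter units and exposed 24 h.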
In the case of `Cn1cc(-c2ccccc2)c(=O)c(-c2cccc(C(F)(F)F)c2)c1`, the outcome is reported as “inactive”.
`O=C(N[C@H](c1ccccc1)[C@@H]1CN2CCC1CC2)c1c(Cl)ccc(C(F)(F)F)c1Cl` was tested, and the outcome was “inactive”.
With `N#CC(Br)Br` the outcome was “inactive”.
`COC(=O)c1ccccc1N` was tested, and the outcome was “inactive”.
For `CN(C)c1ccc(C(=O)c2ccc(N(C)C)cc2)cc1`, the outcome was “inactive”.
In the case of `ClCCOCCCl`, the outcome is reported as “inactive”.
In the case of `CC(C)(C)OOC(=O)c1ccccc1`, the outcome is reported as “inactive”.
In the case of `CCN(CC)N=O`, the outcome is reported as “inactive”.
`Nc1ccc(Oc2ccc(N)cc2)cc1` was tested, and the outcome was “inactive”.
With `Nc1cc(Cl)cc(C(=O)O)c1Cl` the outcome was “inactive”.
`CN(C)C(=O)Nc1ccc(Cl)cc1` was tested, and the outcome was “inactive”.
`c1ccc(C2CO2)cc1` (stereo not drawn) was tested, and the outcome was “inactive”.
`CCC12COCN1COC2` was tested, and the outcome was “inactive”.
`CC(C)(O)c1cnn2c(-c3ccc(F)c(-c4c(F)cccc4C#N)c3)cnc2n1` was tested, and the outcome was “inactive”.
In the case of `Clc1ccc(C(c2ccc(Cl)cc2)C(Cl)(Cl)Cl)cc1`, the outcome is reported as “inactive”.
In the case of `CCN(CC)CCO`, the outcome is reported as “inactive”.
For `CC(C)(C)C(O)(CCc1ccc(Cl)cc1)Cn1cncn1` (stereo not drawn), the outcome was “inactive”.
For `CCCCCCCCCCCCCN1CC(C)OC(C)C1` (stereo not drawn), the outcome was “inactive”.
`ClC1=C(Cl)C2(Cl)C3C(Cl)C=CC3C1(Cl)C2(Cl)Cl` (stereo not drawn) was tested, and the outcome was “inactive”.
`C[N+](C)(C)CC1CO1` (stereo not drawn) was tested, and the outcome was “inactive”.
In the case of `CO[C@@H]1[C@H](OC(=O)NC(=O)CCl)CC[C@]2(CO2)[C@H]1[C@@]1(C)O[C@@H]1CC=C(C)C`, the outcome is reported as “inactive”.
In the case of `CCCCOC(=O)c1ccccc1C(=O)OCc1ccccc1`, the outcome is reported as “inactive”.
With `O=C(Nc1ccccc1)c1ccccc1I` the outcome was “inactive”.
In the case of `Oc1ccccc1Cl`, the outcome is reported as “inactive”.
In the case of `Clc1ccccc1Cl`, the outcome is reported as “inactive”.
`Clc1ccc(Cl)c(Cl)c1` was tested, and the outcome was “inactive”.
With `CNC(=O)Oc1cccc2c1OC(C)(C)C2` the outcome was “inactive”.
`N#CC(Br)(Br)C(N)=O` was tested, and the outcome was “inactive”.
